PLK1 PBD inh: blocks phosphopeptide binding to human PLK1 polo-box domain; Plk1 PBD binding of FITC phosphopeptide, fluorescence polarization; Potency, µM, for inactives: max response, negative = inhibition, most hits filed as inhibitors; 360,000 tested, 2.8% active; further: series mostly up to about 57 µM; nearly all actives have a fitted effect of over 65% in size
VDR inh: vitamin D3 receptor (human) inhibition; P11473; VDR-SRC2-3 peptide fluorescence polarization, 2 h; Potency, µM, without a hit: max response, negative = inhibition, actives largely listed as inhibitors; 400,000 tested, 0.93% active
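The screen uses fluorescence polarization to detect compounds that interfere with recruitment of the SRC2-3 coactivator peptide to VDR; plates are read after 2 h at room temperature.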
TrxR1 inh: inhibitors of rat thioredoxin reductase 1; Potency, µM (doses to about 114 µM), without a hit: top-dose activity change, negative = inhibition, usual class: inhibitors; recombinant rTrxR1, NADPH fluorescence consumption, selenite substrate; 390,000 tested, 1% active; AID 588453; O89049; further: nearly all actives have a fitted effect of over 65% in size
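Rat TrxR1 (90 nM in the dispensed reagent) was pre-reduced with 400 uM NADPH for 5 min at room temperature, then incubated with compound for 15 min. After 400 uM selenite was added, NADPH fluorescence (Ex 340/Em 450 nm) was followed for 8 min.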
IDH1 R132H inh: inhibitors of human mutant IDH1 R132H; O75874; IDH1-R132H enzyme, NADPH consumption, diaphorase/resazurin fluorescence; Potency, µM (doses to about 76.6 µM), for inactives: top-dose activity change, negative = inhibition, actives largely listed as inhibitors; 390,000 tested, 0.093% active; AID 602179; further: nearly all actives have a fitted effect of over 65% in size
Target sequence (O75874 whole entry R132H, stated change not applied): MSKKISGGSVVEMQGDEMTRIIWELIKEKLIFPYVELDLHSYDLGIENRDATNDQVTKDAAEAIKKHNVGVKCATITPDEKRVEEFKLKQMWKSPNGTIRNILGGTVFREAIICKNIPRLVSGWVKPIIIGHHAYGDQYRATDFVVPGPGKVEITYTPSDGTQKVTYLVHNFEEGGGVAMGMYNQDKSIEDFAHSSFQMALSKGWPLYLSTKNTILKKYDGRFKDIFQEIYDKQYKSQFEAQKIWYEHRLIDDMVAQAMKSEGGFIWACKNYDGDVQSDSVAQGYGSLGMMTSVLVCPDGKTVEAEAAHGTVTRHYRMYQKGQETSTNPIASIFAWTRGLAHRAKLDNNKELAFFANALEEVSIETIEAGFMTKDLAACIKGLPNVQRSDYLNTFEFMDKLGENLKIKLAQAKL
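IDH1-R132H (0.5 ug/mL) preincubated 30 min with compound, then NADPH (0.016 mM) and alpha-KG (2 mM) added; 80 min at RT, pH 7.5. Remaining NADPH coupled via diaphorase/resazurin to fluorescence (540/590 nm); concentration-response curves normalized to no-enzyme control.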
TrxR1 substrate: substrates of rat thioredoxin reductase 1. Potency, µM (series often up to 114 µM), for the others: at the top dose activity change, negative = substrate turnover. O89049. AID 588456. purified TrxR1 substrate turnover, NADPH consumption readout. 390,000 tested, 0.01% active; further: nearly all actives have a fitted effect of over 50% in size
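Rat TrxR1, dispensed at 90 nM, was prereduced with 400 uM NADPH (final) for 5 min at ~22 deg C, then incubated with compound 15 min before 400 uM selenite. A first-read NADPH fluorescence drop versus no-compound background flagged substrates.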
Sfp inh: Sfp phosphopantetheinyl transferase inhibition. Q9F4F7. Potency, µM, for inactives: largest response in the series, negative = inhibition, usual class: inhibitors. 310,000 tested, 3.5% active. Biochemical Sfp PPTase activity, qHTS;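 further: the enzyme is Sfp with the accession as filed and its product quenches rhodamine fluorescence; 0% = enzyme reaction without inhibitor and -100% = no enzyme wells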
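Sfp 15 nM + cpd, 15 min RT; start w/ rhodamine-CoA 5 uM, BHQ-2-YbbR 12.5 uM (final); 50 mM Hepes pH 7.6, 10 mM MgCl2, 0.01% NP-40, 0.01% BSA; read 525/598 nm at 0 and 30 min.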
Active calls of the source: *; ? = inconclusive; . = no result given; [ ] = dose if it differs, or a comment. A selection: hits, their analogues and other compounds. The true share with any hit is near 5.2%. The call rests on the fitted dose curve; in most records, active means well fitted curve in the direction sought with a large enough effect; inconclusive means small, poorly fitted or top-dose-only effect, or another doubt; inactive means no such curve, though single readings can be large; an effect the other way counts as inactive or inconclusive. Unless noted, on the % scale 0 is the no-effect control and ±100 the full control effect; potency means the concentration at half of the fitted maximal effect.

SMILES | PLK1 PBD inh | VDR inh | TrxR1 inh | IDH1 R132H inh | TrxR1 substrate | Sfp inh
COc1cc(/C=C/C(=O)Nc2cccc(S(=O)(=O)NC3=NCCCCC3)c2)ccc1OCC#N | -6% | -8% | -5% | 3% | -4% | .
O=C(O)c1ccc(Nc2ncnc3c2cnn3Cc2ccccc2)cc1 | 30µM* | ? | 11%[57.1 µM] | 11% | -5%[57.1 µM] | ?
NC(=O)c1c(NC(=O)c2cc(-c3ccc(F)cc3)on2)sc2c1CCCC2 | . | 56µM* | -3% | 32% | -3% | .
Cc1ccccc1CNC(=O)Nc1cccs1 | -17% | 5% | 2% | 10% | 1% | 20µM*
Cc1c(CCC(=O)O)c(=O)oc2c(C)c3occ(-c4ccc(Cl)cc4)c3cc12 | 30µM* | ? | 5%[57.1 µM] | -19% | 12% | -29%
CCN1/C(=C/C=C/c2oc3ccc4ccccc4c3[n+]2CC)Oc2ccc3ccccc3c21 | 81% | ? | ? | 6% | -2%[57.1 µM] | 8.9µM*
CC1(C)CC(=O)C(C(c2ccc(F)cc2)C2C(=O)CC(C)(C)CC2=O)C(=O)C1 | -27% | -7% | 4%[57.1 µM] | 0% | -5%[57.1 µM] | -33%
CO[C@]12C[C@@H](COC(=O)c3cncc(Br)c3)CN(C)[C@@H]1Cc1cn(C)c3cccc2c13 | . | ? | . | . | . | 5%
N[C@H](C(=O)O)[C@H]1C[C@H]1C(=O)O | . | -2% | . | . | . | -13%
CC(C)n1c(SCCCc2ccccc2)nc2c1c(=O)[nH]c(=O)n2C | 9.5µM* | ? | 17%[57.1 µM] | 8% | 5%[57.1 µM] | ?
COCCn1c(=N)c(C(=O)NC(C)c2ccccc2)cc2c(=O)n3cc(C)ccc3nc21 (stereo not drawn) | . | -6% | 31% | 7% | 66% | .
Cc1ccc(Nc2nc3c(s2)CCC3)c(C)c1 | -25% | -1% | -9% | 2% | 3% | ?
CCCC(O)(CCN1CCOCC1)c1ccc(Br)cc1 (stereo not drawn) | -16% | -2% | 35µM* | 9% | -6% | 0%
O=c1cc(N2CCCC2)c2ccccc2o1 | -6% | 8% | 10%[57.1 µM] | 2% | 6%[57.1 µM] | 1%
O=C(c1cccs1)N(Cc1ccccn1)Cc1ccco1 | -9% | -2% | -10% | -1% | 4% | 79µM*
COc1ccc(NC2=C(Cl)C(=O)N(CCc3ccccc3)C2=O)cc1 | 9.5µM* | ? | 18% | 0% | 0% | 1%
Cc1ccc(Nc2n[nH]c(=S)s2)cc1C | ? | . | . | -1% | . | .
CC(=O)CCc1oc2ccc([N+](=O)[O-])cc2c1-c1ccc(C)o1 | -12% | -19% | 9%[57.1 µM] | 2% | 5%[57.1 µM] | -20%
COc1ccc(/C=N/OCC(=O)Nc2nc3ccccc3s2)cc1OC | 17µM* | ? | 4%[57.1 µM] | 5% | -4% | -3%
CCc1sc(-c2cc3ccc(O)cc3oc2=O)nc1-c1ccc(C)cc1 | . | -14% | 17% | . | 19% | .
O=c1nc(SCc2c(F)cccc2Cl)nc(-c2ccccc2)[nH]1 | 27µM* | -4% | 14% | 0% | 2% | -10%
Cc1csc[n+]1CC(=O)c1ccc(I)cc1 | . | . | -11% | . | 2% | .
COc1ccc(C=C2C(=O)OC(C)(C)OC2=O)cc1OC | 13µM* | -3% | ? | 16% | 5%[57.1 µM] | -12%
c1cncc(-c2cc(-n3ccnc3)ncn2)c1 | . | -16% | . | . | . | 79µM*
Cc1ccccc1C(=O)NC1CCS(=O)(=O)C1 (stereo not drawn) | -1% | -12% | 8% | -1% | 1% | 12%
SMILES | PLK1 PBD inh | VDR inh | TrxR1 inh | IDH1 R132H inh | TrxR1 substrate | Sfp inh
O=[N+]([O-])c1cccc(S(=O)(=O)NCc2ccncc2)c1 | -20% | 39% | 3% | -5% | -2% | 22%
O=C(NCC(=O)N(c1ccc2c(c1)OCO2)C(C(=O)NC1CCCC1)c1ccncc1)c1ccco1 (stereo not drawn) | 2.7µM* | -21% | ? | 16% | 14%[57.1 µM] | 12%
Cn1cnc([N+](=O)[O-])c1Oc1ccc2ccccc2c1 | ? | -11% | 4µM* | 7% | 11%[11.4 µM] | -14%
Nc1nc(SCC(=O)N2N=C3/C(=C/c4ccco4)CCCC3C2c2ccco2)n[nH]1 (stereo not drawn) | -9% | 3% | 7%[57.1 µM] | 4% | -5% | -12%
Cc1cc(C)c(S(=O)(=O)NCC23C=CC(O2)C2C(=O)N(c4ccccc4)C(=O)C23)c(C)c1 (stereo not drawn) | -8% | ? | 14µM* | 7% | -13% | 28µM*
COc1ccc2[nH]c(-c3ccc(F)cc3F)cc(=O)c2c1 | . | 0% | . | . | . | 5%
CN(C)/[N+]([O-])=N/Oc1cc(O/[N+]([O-])=N/N2CCCC2CO)c([N+](=O)[O-])cc1[N+](=O)[O-] (stereo not drawn) | . | 1% | ? | . | -17% | 79µM*
COc1ccc(NC(=S)NNS(=O)(=O)c2ccc3ccccc3c2)c(OC)c1 | 30µM* | ? | 5%[57.1 µM] | -4% | 0%[57.1 µM] | 7%
S=C(Nc1ccc(Cl)c(Cl)c1)N1CCOCC1 | -9% | -3% | 2%[57.1 µM] | -1% | 9%[57.1 µM] | -8%
O=C(CSc1nccc(=O)[nH]1)c1ccccc1Br | -30% | ? | 23%[57.1 µM] | 9% | 12%[57.1 µM] | 50µM*
Cc1occc1C(=O)Nc1cc(S(=O)(=O)N2CCOCC2)ccc1OC(C)C | -23% | -18% | 15% | 6% | 7% | .
CCOC(=O)C1(C)CCCN(C(=O)c2cc(C)oc2C)C1 (stereo not drawn) | 1% | . | . | . | . | .
CCOC(=O)c1c(NC(=O)c2cc(-c3ccc(Cl)s3)nc3ccccc23)sc(C(N)=O)c1C | -10% | 3% | -2% | 1% | 2% | 4%
Cc1cc(SCC(=O)c2ccc(Cl)cc2)nc(=O)[nH]1 | 24µM* | ? | -1% | 7% | 4% | ?
Cc1ccc(-c2nnn(CC(=O)NCC3COCCO3)n2)o1 (stereo not drawn) | 30µM* | -31% | 10% | 1% | 6% | 23%
NS(=O)(=O)c1ccc(N2N=C(c3ccccc3)CC2c2cccc(Br)c2)cc1 (stereo not drawn) | 1% | 13% | -25% | -11% | 434% | .
Cn1c(CNC(=O)CNC(=O)c2cccc(Cl)c2)cc(=O)n(C)c1=O | -1% | 7% | 9% | 3% | 4% | 1%
Cc1ccc(NC(=O)N/C=C/c2ccc(Cl)cc2)cc1 | 27µM* | -5% | 9%[57.1 µM] | -6% | 7%[57.1 µM] | -3%
NC(=O)COC(=O)c1cc(-c2ccco2)nc2ccccc12 | -27% | -8% | 79µM* | 13% | 60% | -29%
CCn1cnc2c1c(=O)[nH]c(=O)n2Cc1ccccc1 | 0% | -5% | 4%[57.1 µM] | 4% | 11%[57.1 µM] | 4%

High-throughput results from PubChem BioAssay.
